Data published in PubChem BioAssay (Tox21).
“And” between values parts separate entries of the source, which are not always exact repeats. Identical values can stand only once. Results filed as inconclusive are left out. Entries that show only a call come without a potency. The source holds several records for some structures; these can differ, active in one and inactive in another. The source made the active and inactive calls. Unless noted, calls come from the whole dose curve.

Experiments:
[1] = Nuclear factor erythroid 2-related factor 2/antioxidant responsive element (Nrf2/ARE) small molecule agonists: qHTS cell viability counter screen in human keratinocytes (AID 1919968; active = well fitted curve in the direction sought with a large enough effect in the repeat runs; an effect the other way counts as inactive or inconclusive; note: nearly all actives have a fitted effect of over 55% in size; note: potency is the fitted concentration of half-maximal effect)
Summary of the method: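 Viability counter-screen: KeratinoSens reporter cells, DMSO-delivered compounds, 23 h at 37 C, CellTiter-Fluor fluorescence.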

[2] = Nuclear factor erythroid 2-related factor 2/antioxidant responsive element (Nrf2/ARE) small molecule agonists: luciferase reporter gene qHTS assay in human keratinocytes (AID 1919969); note: nearly all actives have a fitted effect of over 35% in size; note: potency is the fitted concentration of half-maximal effect
[3] = target: KiSS-1 receptor (Homo sapiens) (UniProt Q969F8); test: Human kisspeptin (KISS1R) small molecule agonists, calcium flux assay in KISS1R-HEK293 cells (AID 1920064; active = well fitted curve in the direction sought with a large enough effect in the repeat runs; an effect the other way counts as inactive or inconclusive)
Chain of KiSS-1 receptor (Homo sapiens) (Q969F8 whole entry, looked up): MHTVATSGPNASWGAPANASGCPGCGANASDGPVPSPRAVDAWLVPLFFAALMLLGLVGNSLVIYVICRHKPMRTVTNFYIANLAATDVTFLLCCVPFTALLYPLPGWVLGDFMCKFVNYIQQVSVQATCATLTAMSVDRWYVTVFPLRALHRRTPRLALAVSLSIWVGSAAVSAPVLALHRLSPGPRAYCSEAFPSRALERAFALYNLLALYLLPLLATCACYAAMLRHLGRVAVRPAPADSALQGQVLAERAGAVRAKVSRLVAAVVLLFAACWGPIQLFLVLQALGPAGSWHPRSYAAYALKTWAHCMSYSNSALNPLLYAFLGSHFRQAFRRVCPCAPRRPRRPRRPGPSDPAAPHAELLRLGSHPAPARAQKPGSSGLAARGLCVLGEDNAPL
Summary of the method: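 Intracellular calcium mobilization in KISS1R-HEK293 cells was recorded by fluorescence (Ex/Em 480/540) for 3 min following compound addition to cells pre-loaded 1 h with calcium dye.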

[4] = G protein-coupled receptor (GPCR) small molecule agonists, calcium flux assay: HEK293 wild type cell line counter screen (AID 1920065)
Summary of the method: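 In this agonist-mode screen, ATP is the positive control and DMSO the vehicle. Cells grow 18 h before a 1 h dye incubation at 37 C; signal is taken at Ex/Em 480/540 over 3 min.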

[5] = p53 small molecule agonists, cell-based qHTS assay with human liver microsomes (AID 1963577);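 note: p53 response element beta-lactamase reporter cells with liver microsomes plus NADPH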
Summary of the method: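 p53RE-bla cells; 5 h settle, 37 C/5% CO2; cpd + HLM 0.5 mg/mL + NADPH 0.5 mg/mL (final); 16 h 37 C; LiveBLAzer 2 h RT dark; fluorescence readout.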

[6] = p53 small molecule agonists, cell-based qHTS assay with rat liver microsomes (AID 1963578)
Summary of the method: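 Rat liver microsome activation: microsomes 0.5 mg/mL, NADPH 0.5 mg/mL final; p53RE-bla cells, 16 h 37 C; LiveBLAzer readout, 2 h RT dark.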

[7] = p53 small molecule agonists, cell-based qHTS assay with human liver microsomes: qHTS cell viability counter screen (AID 1963579); note: nearly all actives have a fitted effect of over 45% in size; note: potency is the fitted concentration of half-maximal effect
Summary of the method: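 Luminescent CellTiter-Glo read-out, 30 min at room temperature, gauged cytotoxicity in p53RE-bla cells exposed 16 h at 37 C to DMSO-dissolved compounds with metabolic activation by human liver microsomes and NADPH, each 0.5 mg/mL final.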

[8] = p53 small molecule agonists, cell-based qHTS assay with rat liver microsomes: qHTS cell viability counter screen (AID 1963580); note: nearly all actives have a fitted effect of over 45% in size
Summary of the method: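 p53RE-bla HCT-116 cells were exposed 16 h at 37 C to compounds with rat liver microsomes (0.5 mg/mL) and NADPH (0.5 mg/mL). Viability was measured in the same wells as ATP content by CellTiter-Glo luminescence.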

[9] = p53 small molecule agonists, cell-based qHTS assay: qHTS cell viability counter screen (AID 1963581); note: nearly all actives have a fitted effect of over 45% in size
Summary of the method: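 Compounds are pinned onto HCT-116 p53RE-bla cells and left 16 h at 37 C. Following the reporter FRET read, ATP is quantified by CellTiter-Glo luminescence after 30 min at room temperature.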

[10] = p53 small molecule agonists, cell-based qHTS assay (AID 1963582; active = well fitted activation curve with a large enough effect in the signal ratio in the repeat runs, not every such curve was filed as active; the % refers to the signal ratio)
Summary of the method: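 Agonist activity was scored from beta-lactamase FRET fluorescence in p53RE-bla cells treated 16 h at 37 C with compounds in DMSO, substrate incubation being 2 h at room temperature.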

[11] = target: 5-hydroxytryptamine receptor 2A (Homo sapiens) (UniProt P28223); test: 5-hydroxytryptamine receptor 2A (HTR2A) small molecule antagonists, cell-based qHTS assay (AID 1963586); note: nearly all actives have a fitted effect of over 45% in size; note: potency is the fitted concentration of half-maximal effect
Chain of 5-hydroxytryptamine receptor 2A (Homo sapiens) (P28223 whole entry, looked up): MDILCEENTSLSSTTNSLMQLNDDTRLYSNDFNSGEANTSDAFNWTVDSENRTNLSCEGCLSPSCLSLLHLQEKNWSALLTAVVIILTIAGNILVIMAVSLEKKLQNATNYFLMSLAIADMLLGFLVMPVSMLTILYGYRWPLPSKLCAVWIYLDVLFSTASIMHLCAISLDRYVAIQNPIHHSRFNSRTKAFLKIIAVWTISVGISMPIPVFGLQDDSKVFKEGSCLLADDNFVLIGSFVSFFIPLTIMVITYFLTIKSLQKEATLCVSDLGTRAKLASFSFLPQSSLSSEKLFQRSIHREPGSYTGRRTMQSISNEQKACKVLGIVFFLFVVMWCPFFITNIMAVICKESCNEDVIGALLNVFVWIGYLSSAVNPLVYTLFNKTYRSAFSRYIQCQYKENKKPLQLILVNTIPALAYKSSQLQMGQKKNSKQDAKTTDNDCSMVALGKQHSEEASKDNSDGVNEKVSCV
Summary of the method: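 Antagonist-mode intracellular calcium assay: DOI (4 nM) added after 5 min compound pre-incubation at room temperature to dye-loaded HTR2A-CHO cells. Fluorescence followed for 3 min, sampled every second.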

[12] = target: 5-hydroxytryptamine receptor 2A (Homo sapiens) (UniProt P28223); test: 5-hydroxytryptamine receptor 2A (HTR2A) small molecule agonists, cell-based qHTS assay (AID 1963587); note: nearly all actives have a fitted effect of over 30% in size; note: potency is the fitted concentration of half-maximal effect
Summary of the method: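 CHO cells stably expressing human HTR2A, plated 18 h, loaded with calcium dye 1 h at 37 C. Agonist mode: compounds added and intracellular calcium fluorescence recorded kinetically for 2 min at 1 sec intervals.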

[13] = target: Muscarinic acetylcholine receptor M1 (Homo sapiens) (UniProt P11229); test: Cholinergic receptor muscarinic 1 (CHRM1) small molecule antagonists, cell-based qHTS assay (AID 1963588); note: nearly all actives have a fitted effect of over 40% in size
Chain of Muscarinic acetylcholine receptor M1 (Homo sapiens) (P11229 whole entry, looked up): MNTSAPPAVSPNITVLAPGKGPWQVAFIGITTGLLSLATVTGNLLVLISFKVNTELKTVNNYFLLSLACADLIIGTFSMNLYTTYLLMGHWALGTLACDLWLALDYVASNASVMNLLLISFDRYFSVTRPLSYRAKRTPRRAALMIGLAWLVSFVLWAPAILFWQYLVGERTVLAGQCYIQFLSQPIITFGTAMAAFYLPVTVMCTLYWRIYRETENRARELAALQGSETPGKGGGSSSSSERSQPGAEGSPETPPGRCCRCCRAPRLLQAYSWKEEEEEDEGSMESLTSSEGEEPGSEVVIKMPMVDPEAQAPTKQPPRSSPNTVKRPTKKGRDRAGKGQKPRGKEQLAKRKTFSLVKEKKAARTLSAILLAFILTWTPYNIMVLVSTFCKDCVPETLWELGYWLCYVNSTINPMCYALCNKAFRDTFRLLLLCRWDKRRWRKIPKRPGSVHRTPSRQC
Summary of the method: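 CHRM1-CHO calcium-flux assay, antagonist mode. Cells were seeded 18 h, dye-loaded 1 h at 37 C and given compound for 5 min at RT, then acetylcholine was added at 50nM. FDSS fluorescence was read 3 min; 15 concentrations, three runs.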

[14] = target: Muscarinic acetylcholine receptor M1 (Homo sapiens) (UniProt P11229); test: Cholinergic receptor muscarinic 1 (CHRM1) small molecule agonists, cell-based qHTS assay (AID 1963589); note: nearly all actives have a fitted effect of over 35% in size; note: potency is the fitted concentration of half-maximal effect
Summary of the method: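 Stable CHRM1-CHO cells (human receptor) were incubated 18 h, dye-loaded for 1 h at 37 C and exposed to test compounds for agonist activity, with calcium-dependent fluorescence followed kinetically.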

[15] = cAMP Responsive Elements (CRE) small molecule agonists, cell-based qHTS assay (AID 1963590)
Summary of the method: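 FRET-based beta-lactamase readout (LiveBLAzer B/G, 2 h RT) quantified CRE activation in HEK 293T CRE-bla cells after 3 h treatment with DMSO-dissolved compounds.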

[16] = target: Beta-2 adrenergic receptor (Homo sapiens) (UniProt P07550); test: Adrenergic beta2 receptor (ADRB2) small molecule antagonists, cell-based qHTS assay (AID 1963592); note: series mostly up to about 92 µM; nearly all actives have a fitted effect of over 50% in size
Chain of Beta-2 adrenergic receptor (Homo sapiens) (P07550 whole entry, looked up): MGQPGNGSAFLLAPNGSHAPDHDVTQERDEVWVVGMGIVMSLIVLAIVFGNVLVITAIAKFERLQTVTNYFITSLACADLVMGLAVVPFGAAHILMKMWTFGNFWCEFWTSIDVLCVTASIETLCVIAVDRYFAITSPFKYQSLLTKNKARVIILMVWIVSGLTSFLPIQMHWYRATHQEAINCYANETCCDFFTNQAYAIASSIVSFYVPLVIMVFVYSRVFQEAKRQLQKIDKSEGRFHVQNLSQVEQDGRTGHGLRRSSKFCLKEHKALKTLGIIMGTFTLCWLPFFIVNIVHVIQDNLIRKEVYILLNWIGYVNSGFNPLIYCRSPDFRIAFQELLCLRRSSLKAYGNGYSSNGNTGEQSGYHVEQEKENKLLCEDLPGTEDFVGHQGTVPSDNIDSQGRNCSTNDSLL
Summary of the method: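 Cells (CHO, stable ADRB2 overexpression) incubated 18-20hr at 37C; compounds added from DMSO; agonist mix (1nM isoproterenol, 100uM IBMX, 25uM Ro-20-1724) added; 0.5hr RT; d2-cAMP and anti-cAMP-cryptate added; 1hr RT; 665/615 nm read.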

[17] = target: Beta-2 adrenergic receptor (Homo sapiens) (UniProt P07550); test: Adrenergic beta2 receptor (ADRB2) small molecule agonists, cell-based qHTS assay (AID 1963593);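 note: CHO cells stably overexpressing human ADRB2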
Summary of the method: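 CHO cells stably over-expressing ADRB2 were plated overnight at 37C, then dosed with compounds plus a stimulation mix containing 100uM IBMX and 25uM Ro-20-1724 for 0.5hr at room temperature. cAMP was measured by HTRF competition, 1hr.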

[18] = target: D(2) dopamine receptor (Homo sapiens) (UniProt P14416); test: Dopamine D2 receptor (DRD2) small molecule agonists, cell-based qHTS assay (AID 1963594); note: nearly all actives have a fitted effect of over 35% in size
Chain of D(2) dopamine receptor (Homo sapiens) (P14416 whole entry, looked up): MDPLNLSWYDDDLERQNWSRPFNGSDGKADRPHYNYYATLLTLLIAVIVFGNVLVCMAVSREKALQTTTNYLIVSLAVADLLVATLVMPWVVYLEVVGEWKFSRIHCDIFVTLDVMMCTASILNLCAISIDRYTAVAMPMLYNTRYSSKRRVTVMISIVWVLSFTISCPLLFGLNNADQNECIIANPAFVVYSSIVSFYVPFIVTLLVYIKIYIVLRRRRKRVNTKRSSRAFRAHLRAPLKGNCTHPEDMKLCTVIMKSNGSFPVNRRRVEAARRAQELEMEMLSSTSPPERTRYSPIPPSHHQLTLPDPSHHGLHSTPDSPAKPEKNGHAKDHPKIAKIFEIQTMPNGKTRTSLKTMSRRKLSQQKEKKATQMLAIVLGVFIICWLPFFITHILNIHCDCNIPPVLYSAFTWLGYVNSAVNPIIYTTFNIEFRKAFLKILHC
Summary of the method: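 HEK293 cells stably expressing human DRD2, pre-treated with PDE inhibitor Ro20-1724 (0.1 mM final) and compound 10 min at room temperature, then stimulated with NKH477 (200nM […]) for 30 min. cAMP read by HTRF (665/620 nm).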

[19] = target: D(2) dopamine receptor (Homo sapiens) (UniProt P14416); test: Dopamine D2 receptor (DRD2) small molecule antagonists, cell-based qHTS assay (AID 1963595; active = well fitted inhibition curve with a large enough effect in the signal ratio in the repeat runs, with a control signal flat; the % refers to the signal ratio; note: potency is the fitted concentration of half-maximal effect)
Summary of the method: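 In this cell-based antagonist screen, compounds act for 10 min at room temperature before a 30 min challenge with 12 nM quinpirole and 200 nM NKH477. cAMP is quantified by HTRF competition in DRD2-HEK293 cells containing 0.1 mM Ro20-1724.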

[20] = cAMP Responsive Elements (CRE) small molecule antagonists, cell-based qHTS assay (AID 1963591; active = well fitted inhibition curve with a large enough effect in the signal ratio in the repeat runs, not every such curve was filed as active; the % refers to the signal ratio)
Summary of the method: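 qHTS in CRE-bla HEK 293T cells: compound in DMSO, then 0.25 uM NKH477 (final), 3 h at 37 °C/5% CO2; beta-lactamase FRET read-out after 2 h substrate incubation.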

| SMILES | Potency [1] | Potency [2] | Potency [3] | Potency [4] | Potency [5] | Potency [6] | Potency [7] | Potency [8] | Potency [9] | Potency [10] | Potency [11] | Potency [12] | Potency [13] | Potency [14] | Potency [15] | Potency [16] | Potency [17] | Potency [18] | Potency [19] | Potency [20] |
| --- | --- | --- | --- | --- | --- | --- | --- | --- | --- | --- | --- | --- | --- | --- | --- | --- | --- | --- | --- | --- |
| CCCCCCCCCCCCN | inactive and 30.6 µM (active) | inactive | inactive | inactive | inactive | inactive | inactive and 40.8 µM (active) | inactive | inactive | inactive | 5.94 µM (active) and inactive | 24.5 µM (active) and inactive | inactive | inactive and 24.5 µM (active) | inactive | inactive | inactive | inactive | inactive and 43.3 µM (active) | – |
| CC(=O)O[C@]1(C(C)=O)CC[C@H]2[C@@H]3C=C(Cl)C4=CC(=O)CC[C@]4(C)[C@H]3CC[C@@]21C | inactive | 68.5 µM (active) and inactive | inactive | inactive | inactive | inactive | inactive | inactive | inactive | inactive | – | – | – | – | – | inactive | inactive | – | inactive | – |
| Nc1c2c(nc3ccccc13)CCCC2 | 54.5 µM (active) and inactive | 48.6 µM (active) and inactive | inactive | inactive | inactive | inactive | inactive | inactive | inactive | inactive | – | – | – | – | – | inactive | inactive | – | inactive | inactive |
| N[C@@H](Cc1cc(I)c(Oc2cc(I)c(O)c(I)c2)c(I)c1)C(=O)O | inactive | inactive | inactive | inactive | inactive | inactive | inactive | inactive | inactive | inactive | inactive | – | inactive | inactive | inactive | inactive | inactive | inactive | inactive | inactive |
| CC1=C(/C=C/C(C)=C/C=C/C(C)=C/C(=O)Nc2ccc(O)cc2)C(C)(C)CCC1 | 49.8 µM (active) and 13.3 µM (active) | 2.22 µM (active) and 2.11 µM (active) | – | – | inactive | – | 41.8 µM (active) and inactive | inactive | – | inactive | inactive | inactive | inactive | inactive | inactive | inactive | inactive | inactive | inactive | – |
| O=[N+]([O-])C(CO)(CO)CO | inactive | inactive | inactive | inactive | inactive | inactive | inactive | inactive | inactive | inactive | inactive | inactive | inactive | inactive | – | inactive | inactive | inactive | – | inactive |
| CC(=O)c1ccc(S(=O)(=O)NC(=O)NC2CCCCC2)cc1 | inactive | inactive | inactive | inactive | inactive | inactive | inactive | inactive | inactive | inactive | inactive | inactive | inactive | inactive | inactive | inactive | inactive | inactive | inactive | inactive |
| CC(C)Cc1ccccc1 | inactive | inactive | inactive | inactive | inactive | inactive | inactive | inactive | inactive | inactive | inactive | inactive | inactive | inactive | inactive | inactive | inactive | inactive | inactive | inactive |
| CCOC(=O)CC(=O)OCC | inactive | inactive | inactive | inactive | inactive | inactive | inactive | inactive | inactive | inactive | inactive | inactive | inactive | inactive | inactive | – | inactive | inactive | inactive | inactive |
| CCCCNS(=O)(=O)c1ccccc1 | inactive | inactive | inactive | inactive | – | inactive | inactive | inactive | inactive | – | inactive | inactive | inactive | inactive | – | inactive | inactive | inactive | – | inactive |
| CCc1ccc(O)cc1 | inactive | inactive | inactive | inactive | – | inactive | – | inactive | inactive | inactive | inactive | inactive | inactive | inactive | inactive | inactive | inactive | – | inactive | inactive |
| Brc1cc(Oc2cc(Br)c(Br)c(Br)c2Br)c(Br)c(Br)c1Br | inactive | 68.9 µM (active) and inactive | inactive | inactive | inactive | – | 20.5 µM (active) and inactive | inactive | inactive | inactive | inactive | inactive | inactive | inactive | inactive | inactive | inactive | – | inactive | inactive |
| COC1=CC(=O)C[C@@H](C)[C@]12Oc1c(Cl)c(OC)cc(OC)c1C2=O | inactive | inactive | inactive | inactive | – | – | inactive | inactive | – | – | – | – | – | – | inactive | inactive | inactive | inactive | inactive | inactive |
| CCOCC(=O)O | inactive | – | inactive | inactive | inactive | inactive | inactive | inactive | inactive | inactive | inactive | inactive | inactive | inactive | inactive | inactive | inactive | inactive | inactive | inactive |
| CCc1nc(N)nc(N)c1-c1ccc(Cl)cc1 | inactive | inactive | inactive | – | inactive | inactive | inactive | inactive | – | inactive | inactive | – | inactive | inactive | inactive | inactive | inactive | inactive | inactive | inactive |
| CCN(CC)C(=O)c1cccc(C)c1 | inactive | inactive | inactive | inactive | – | – | inactive | inactive | inactive | – | inactive | inactive | inactive | inactive | inactive | inactive | inactive | inactive | inactive | – |
